Consider 7 compounds from PubChem BioAssay.

By viability is commonly meant a read-out of living cells in per cent, often relative to untreated cells. One may read the inhibition as the change of the read-out against control, counted positive when it falls.

Records with an inconclusive call do not appear. The source made the active and inactive calls.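 The calls were made as follows, unless noted: active = viability at or below 27.92% in each of two runs, the all-compound median minus 4 SD; inconclusive = no clear call, values can overlap the other calls; inactive = the rest.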

Assay [1] in a line: reducers of endogenous Her2 protein level, primary screen, SKBR3 breast tumor cells, AlphaScreen, ATP viability (AID 461;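 active = Her2 level under about 52% in both replicate screens, with viability over 70% of control, limit read from the data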;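 as to Her2 level: lower value means less Her2 protein in the cells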;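 as to viability: percent of carrier control wells set as 100% viability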). The following applies: 18-24 h, measured here: SKBR3 viability, ATP luminescence, at 10 µM.
Assay [2] has as its target Receptor tyrosine-protein kinase erbB-2 (Homo sapiens) (UniProt P04626). Described as above. The following applies: 18-24 h, at 10 µM, stronger effect = lower value.
The nature of assay [3]: SK-BR-3 cell growth inhibitors, pilot screen, 24 h, human (AID 572;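 active = viability at or below 10% of carrier control in both of two separate runs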;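 also: compound exposure lasted between 18 and 24 h rather than exactly 24 h; 100% = carrier-treated control wells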). The following applies: SK-BR-3 viability, CellTiter-Glo luminescence, at 10 µM, stronger effect = lower value. (Cellular ATP, detected with luciferase, serves as a proxy for viable cell number.)
Assay [4] in a line: HUVEC growth inhibition – cell-based, human, primary screen (AID 575;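 active = viability at or below 30% in both replicate assays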;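 also: 100% = median of untreated cell wells with 0.1% DMSO on each plate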). The following applies: HUVEC proliferation, CellTiter-Glo luminescence, 72 h; at 10 µM; stronger effect = lower value.
Assay [5] is described as follows: growth inhibitors of H69AR lung tumor, primary screen, human, duplicate replicates (AID 580;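 active = viability at or under a set limit in both replicates, limit being median viability minus 3 SD, cut at about 48% in these data, passing the limit was not always enough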;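 also: 100% = mean luminescence of untreated wells and 0% = no signal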). The following applies: H69AR lung tumor cells viability, ATP luminescence, 72 h; at 10 µM; stronger effect = lower value.
Assay [6] in a line: reversal of MRP1-mediated doxorubicin resistance, pilot screen, H69AR cells, doxorubicin co-treatment (AID 601;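 active = viability loss from added drug above about 55%, and viability with drug at most 40%, in both replicates, limit read from the data, passing the limit was not always enough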). The following applies: CellTiter-Glo, 72 h, at 10 µM; for differential viability (reversal): stronger effect = higher value.
Assay [7] in a line: 384-well plate pilot, post-Golgi transport modulator project, inhibition of yeast transport mutant growth (AID 636; in the data active = inhibition above about 31%). The following applies: absorbance 615 nm, about 18 h, stronger effect = higher value.
Assay [8] in a line: growth suppression of yeast trafficking mutant, preliminary HTS, modulators of trafficking downstream of Golgi apparatus project, 1536-format plate, OD 615 nm (AID 637; in the data active = inhibition above about 30%). The following applies: yeast transport mutant growth, absorbance 615 nm, 18 h; stronger effect = higher value.
Assay [9] in a line: OD615 S. cerevisiae growth inhibition, permissive medium, pilot counter-assay, permissive growth control for S. cerevisiae lifespan shortening project (AID 705;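 active = growth inhibition above 25% in both replicates, a cutoff set 3 SD above the mean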). The following applies: OD615, 24 h, at 10 µM, stronger effect = higher value.
A short description of assay [10]: Restrictive medium S. cerevisiae growth inhibition, OD615, pilot screen of yeast lifespan reduction project, restrictive growth control (AID 706;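 active = growth inhibition above a set limit, 3 SD over mean compound inhibition, in both replicates, cut at about 43% in these data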;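 also: modified DeaD lifespan yeast strain shifted to restrictive glucose medium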). The following applies: OD615, 48 h, at 10 µM, stronger effect = higher value.
Assay [11] in a line: viability gain of MRP-1-high H69AR cells under doxorubicin, pilot screen, MRP-1 activator project, CellTiter-Glo, duplicate (AID 807;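 active = viability increase at or above a cutoff of the median across tested compounds plus 3 SD, cut at about 8.5% in these data, passing the limit was not always enough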;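 also: compound pretreatment 18-22 h then 72 h combined with doxorubicin; 0% = doxorubicin alone and 100% = vehicle without doxorubicin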). The following applies: H69AR viability with doxorubicin, CellTiter-Glo luminescence; at 10 µM; stronger effect = higher value.
Assay [12] is described as follows: growth suppression of beta-catenin knockout HCT116, pilot screen, human colon tumor cells (AID 823;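 active = cell viability at or below a set limit in both duplicate runs, the limit being the all-compound median minus 4 SD, cut at about 23% in these data, passing the limit was not always enough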;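 also: 0% = wells killed by 20 µM Hyamine and 100% = untreated DMSO cell wells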). The following applies: CellTiter-Glo, 60 h, at 10 µM, stronger effect = lower value.
Assay [13] is described as follows: growth suppression of PTEN-deleted HCT116, pilot screen, cell-based, HCT116 clonal line, CellTiter-Glo (AID 824).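 Also: 0% = 20 µM Hyamine control and 100% = vehicle cell control.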 The following applies: 60 h, at 10 µM, stronger effect = lower value.
Assay [14] is described as follows: inhibitors of the yeast RAM network, pilot screen, dse1pr::URA3 reporter, 5-FOA selection (AID 869;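 active = inhibition over a set limit, the all-compound mean plus 3 SD, in both replicate runs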;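 also: 0% = DMSO wells with no growth and 100% = 10 µM 1-NA-PP1 with full growth; RAM network block rescues cells from 5-FOA so hits raise OD615 growth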). The following applies: S. cerevisiae dse1pr::URA3 5-FOA growth, OD615, 2 d; at 10 µM; stronger effect = higher value; strain carries analog-sensitive mutant Cbk1 kinase.
Assay [15] can be described thus: RAM signaling pathway blockade in yeast – S. cerevisiae, Pdr1DBD-CYC8 efflux-inhibited sensitized strain, primary screen (AID 1298;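 active = RAM network inhibition above 8.4% in each of two replicates, 3 SD over the compound average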;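 also: 0% = DMSO untreated cells without growth and 100% = 10 µM 1-NA-PP1 full growth; higher means more yeast growth rescued from 5-FOA killing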). The following applies: S. cerevisiae cbk1-as DSE1-URA3 strain, 5-FOA growth OD615, 2 d; at 50 µM; stronger effect = higher value.
Where [16] appears, read: H69AR cells + 2 uM doxorubicin, measured here: viability with 2 uM doxorubicin, stronger effect = lower value.
The mark [17] stands for this setting: H69AR cells, compound alone cytotoxicity.

Chain of Receptor tyrosine-protein kinase erbB-2 (Homo sapiens) (P04626 whole entry, looked up): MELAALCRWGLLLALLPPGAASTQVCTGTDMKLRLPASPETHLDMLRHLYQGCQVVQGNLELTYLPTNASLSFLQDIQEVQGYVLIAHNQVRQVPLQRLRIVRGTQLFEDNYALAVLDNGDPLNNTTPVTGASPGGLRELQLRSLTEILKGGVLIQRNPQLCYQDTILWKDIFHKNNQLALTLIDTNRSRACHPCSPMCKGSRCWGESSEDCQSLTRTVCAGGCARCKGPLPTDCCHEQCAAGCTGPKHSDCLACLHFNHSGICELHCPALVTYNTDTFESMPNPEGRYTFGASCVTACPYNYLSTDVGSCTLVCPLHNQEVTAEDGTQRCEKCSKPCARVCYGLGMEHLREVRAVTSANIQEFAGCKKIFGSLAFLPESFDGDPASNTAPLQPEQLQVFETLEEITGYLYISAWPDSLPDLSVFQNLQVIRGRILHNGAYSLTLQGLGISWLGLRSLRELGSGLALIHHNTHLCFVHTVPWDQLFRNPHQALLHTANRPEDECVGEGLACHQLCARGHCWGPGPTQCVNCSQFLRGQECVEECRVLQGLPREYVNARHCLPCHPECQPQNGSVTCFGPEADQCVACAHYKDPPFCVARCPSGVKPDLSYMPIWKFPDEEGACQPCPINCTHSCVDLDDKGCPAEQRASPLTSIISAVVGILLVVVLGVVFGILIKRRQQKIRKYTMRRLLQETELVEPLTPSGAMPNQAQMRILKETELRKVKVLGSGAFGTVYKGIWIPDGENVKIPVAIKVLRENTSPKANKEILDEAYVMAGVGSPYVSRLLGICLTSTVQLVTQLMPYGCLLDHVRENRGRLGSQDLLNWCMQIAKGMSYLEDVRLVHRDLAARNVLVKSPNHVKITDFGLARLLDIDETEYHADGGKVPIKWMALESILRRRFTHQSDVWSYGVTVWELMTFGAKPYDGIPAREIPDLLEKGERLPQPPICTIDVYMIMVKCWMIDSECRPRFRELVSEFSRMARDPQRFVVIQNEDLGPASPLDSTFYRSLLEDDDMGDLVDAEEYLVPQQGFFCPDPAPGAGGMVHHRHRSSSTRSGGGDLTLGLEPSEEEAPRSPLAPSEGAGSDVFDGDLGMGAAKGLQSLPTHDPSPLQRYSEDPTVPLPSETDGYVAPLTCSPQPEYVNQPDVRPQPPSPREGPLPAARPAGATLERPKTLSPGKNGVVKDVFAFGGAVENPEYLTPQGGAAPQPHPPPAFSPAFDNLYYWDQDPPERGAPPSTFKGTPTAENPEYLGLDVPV

Consider `COc1ccc(OC)c(C2=NOC(C(=O)Nc3cc(C)nn3-c3ccccc3)C2)c1` (centres undefined), for which the viability in assay [1] was 86.5%; in assay [3], 86.5% (inactive); in assay [4], 114% (inactive); in assay [5] it was 95.2% (inactive); in assay [6] (setting [16]), 85.5%; in assay [6] (setting [17]), 95.2%. Further, the viability in assay [12] is 94.2% (inactive); in assay [13], 94.9% (inactive). In assay [2], the Her2 level is 106% (inactive). In assay [6] (H69AR cells + 2 uM doxorubicin), the differential viability (reversal) was 9.74% (inactive). The inhibition in [7] was -2.56% (inactive); in assay [8] it was -0.33% (inactive); in assay [14], 1.83% (inactive). Besides, the growth inhibition in [9] was -7.35% (inactive); in assay [10] it was -4.62% (inactive). Besides, in [11], the viability increase was 0.16% (inactive). Further, the RAM network inhibition in assay [15] was 7.22% (inactive).
Turning to `O=C(c1cccc(F)c1)N1CCc2ccccc21`, the viability in assay [1] was 96.5%; in assay [3] it was 96.5% (inactive); in [4], 91.2% (inactive); in [5] it was 98.9% (inactive); in assay [6] (setting [16]) it was 95.6%; in assay [6] (setting [17]), 98.9%. Besides, the viability in [12] was 86.3% (inactive); in assay [13] it was 96% (inactive). In addition, in [2], the Her2 level was 80% (inactive). Besides, the differential viability (reversal) in assay [6] (H69AR cells + 2 uM doxorubicin) is 3.25% (inactive). Besides, the inhibition in [7] is -5.14% (inactive); in assay [8] it was 0.98% (inactive); in assay [14], 0.88% (inactive). The growth inhibition in assay [9] was -19.5% (inactive); in [10] it was -20.4% (inactive). For the same compound, the viability increase in assay [11] was -5.03% (inactive). For the same compound, in assay [15], the RAM network inhibition was 2.7% (inactive).
As for `O=C(CC1Oc2ccccc2NC1=O)NCCCN1CCOCC1` (centres undefined), the viability in [1] is 106%; in assay [3], 106% (inactive); in [4] it was 85.5% (inactive); in assay [5] it was 93.5% (inactive); in [6] (setting [16]) it was 96.9%; in assay [6] (setting [17]), 93.5%. For the same compound, the viability in [12] is 108% (inactive); in assay [13] it was 96.8% (inactive). For the same compound, the Her2 level in [2] was 100% (inactive). In addition, in [6] (H69AR cells + 2 uM doxorubicin), the differential viability (reversal) was -3.48% (inactive). In addition, the inhibition in [7] is -5.07% (inactive); in assay [8], 2.67% (inactive); in assay [14], 1.94% (inactive). Moreover, the growth inhibition is 2.08% (inactive) in assay [9] and -1.36% (inactive) in assay [10]. Moreover, in assay [11], the viability increase was -2.31% (inactive). In [15], the RAM network inhibition was 0.57% (inactive).
For `CCOC(=O)Cn1c(=O)c(-c2ccccc2N)nc2ccccc21`, the viability in [1] is 101%; in assay [3] it was 101% (inactive); in [4], 85.3% (inactive); in [5], 75.6% (inactive); in assay [6] (setting [16]), 81.7%; in [6] (setting [17]), 75.6%. The figures for the viability in [12] and in [13] were 108% (inactive) and 98.8% (inactive), respectively. Also, the Her2 level in assay [2] is 84.5% (inactive). Moreover, the differential viability (reversal) in assay [6] (H69AR cells + 2 uM doxorubicin) was -6.16% (inactive). The inhibition was -5.6% (inactive) in [7], -2% (inactive) in assay [8] and 2.16% (inactive) in [14]. For the same compound, the growth inhibition in assay [9] is 2.3% (inactive); in assay [10] it was 0.83% (inactive). The viability increase in assay [11] was -1.72% (inactive). Moreover, in assay [15], the RAM network inhibition is 3.47% (inactive).
For the compound `COc1ccc(NC(=O)CN(c2cc(C)cc(C)c2)S(=O)(=O)c2c(C)noc2C)cc1OC`, the viability in assay [1] was 89%; in assay [3], 89% (inactive); in assay [4], 110% (inactive); in assay [5], 88.2% (inactive); in assay [6] (setting [16]) it was 73.6%; in assay [6] (setting [17]) it was 88.2%. The viability in assay [12] was 89% (inactive); in [13], 92.5% (inactive). Also, the Her2 level in assay [2] is 73% (inactive). Also, in assay [6] (H69AR cells + 2 uM doxorubicin), the differential viability (reversal) is 14.6% (inactive). Besides, the inhibition is 0.26% (inactive) in assay [7], -1.67% (inactive) in [8] and 3.25% (inactive) in assay [14]. Also, the growth inhibition is -9.49% (inactive) in assay [9] and -4.85% (inactive) in assay [10]. The viability increase in assay [11] was -2.49% (inactive). Also, in [15], the RAM network inhibition was 5.58% (inactive).
For the compound `CC1Cc2nc(SCC(=O)N3CCCc4ccccc43)n(C)c(=O)c2S1` (centres undefined), the viability in assay [1] is 97%; in assay [3] it was 97% (inactive); in assay [4], 84.8% (inactive); in assay [5] it was 72% (inactive); in [6] (setting [16]), 51.2%; in [6] (setting [17]) it was 72%. In addition, the viability was 76.1% (inactive) in assay [12] and 73.4% (inactive) in [13]. Further, the Her2 level in assay [2] was 91% (inactive). For the same compound, the differential viability (reversal) in assay [6] (H69AR cells + 2 uM doxorubicin) is 20.9% (inactive). For the same compound, the inhibition in assay [7] was -4.27% (inactive); in assay [8] it was 0.33% (inactive); in [14] it was 3.17% (inactive). For the same compound, the growth inhibition in assay [9] is -5.25% (inactive); in assay [10] it was -9.97% (inactive). Also, the viability increase in [11] is -3.51% (inactive). Besides, in assay [15], the RAM network inhibition was 6.46% (inactive).
For the compound `c1ccc(-c2cn3cccnc3n2)cc1`, the viability was 118% in assay [1]; 118% (inactive) in [3]; 106% (inactive) in [4]; 101% (inactive) in assay [5]; 90.4% in assay [6] (setting [16]); 101% in assay [6] (setting [17]). For the same compound, the viability in assay [12] is 110% (inactive); in [13], 100% (inactive). In addition, in assay [2], the Her2 level was 88.5% (inactive). Also, in assay [6] (H69AR cells + 2 uM doxorubicin), the differential viability (reversal) was 10.5% (inactive). Moreover, the inhibition in assay [7] is -6.45% (inactive); in assay [8], -0.73% (inactive); in assay [14], 3.13% (inactive). The growth inhibition is -10.6% (inactive) in [9] and -27% (inactive) in assay [10]. Besides, the viability increase in assay [11] was 0.59% (inactive). In assay [15], the RAM network inhibition was 1.13% (inactive).
